# Measurements as given in PubChem BioAssay (NCI).
# This is part of a sample that, as a whole, favours compounds with a hit. Of some 83,000 tested, about 20% had one in any assay.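 Method: cells in 96-well plates; compound added at one concentration; 48 h incubation; percent growth measured; values under 10 scored active.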 Activity calls are given as the source filed them.
# Tested on: MCF7 breast
# Test: NCI-60 one-dose screen, 48 h (100 = growth as untreated, 0 = no growth, -100 = all killed)
# Conditions: 10 µM
row,Compound,growth
1,COc1ccc(-c2cc(C(=O)N=Nc3c(O)[nH]c4ccc(Br)cc34)c3ccccc3n2)cc1,-6.48% (active)
2,CC(=O)c1ccc(Nc2nc(SCCC(C)C)nc(-c3ccc(F)cc3)c2C#N)cc1,59.6% (inactive)
3,Clc1cccc(N/N=C/c2c[nH]c3ccccc23)n1,11.2% (inactive)
4,O=[N+]([O-])c1ccc(-c2nc(-c3ccccc3)c(-c3ccccc3)n2-c2ccc(S(=O)(=O)Nc3ncccn3)cc2)cc1,29.3% (inactive)
5,O=C(CSc1nnc(-c2ccc3nc(-c4ccc(Cl)cc4)[nH]c3c2)o1)Nc1ccc(Cl)cc1,-72.7% (active)
6,CCOC(=O)c1c(CSc2ccccc2)n(C)c2cc(CN(C)C)c(O)c(CN(C)C)c12,3.06% (active)
7,N#Cc1c(NC(=O)c2cccc(C(F)(F)F)c2)sc2c1CCC(O)=C2,27.9% (inactive)
8,Cc1ccc(-c2nc(Nc3ccc(S(N)(=O)=O)cc3)c3ccccc3n2)cc1,26.7% (inactive)
9,Cc1ccc2nc(COc3ccc(C(=O)NNC(=S)NC(=O)c4ccccc4)cc3)[nH]c2c1,30.6% (inactive)
10,O=C(CNc1nc(-c2ccccc2)cs1)Nc1cccc([N+](=O)[O-])c1,-81.6% (active)
11,CC(=O)Nc1ccc(-c2cn(-c3cccc(C(=O)Nc4cccc(OC(F)(F)F)c4)c3)nn2)cn1,70.1% (inactive)
12,OCCCNc1oc(-c2ccccc2)nc1[P+](c1ccccc1)(c1ccccc1)c1ccccc1,0.534% (active)
13,CC(C)Sc1nc(NC2CC2)c(C#N)c(-c2ccccc2)n1,88.1% (inactive)
14,OCCNc1oc(-c2ccccc2)nc1[P+](c1ccccc1)(c1ccccc1)c1ccccc1,2.37% (active)
15,C/C(=C\c1ccc(O)cc1O)c1ccc2ccc(O)cc2[o+]1,22.2% (inactive)
16,Cc1noc2c(Cc3ccc([N+](=O)[O-])cc3)nn(CC(=O)N/N=C/c3ccc(Cl)cc3)c(=O)c12,52.5% (inactive)
17,CCOC(=O)CNC(=O)CN(Cc1ccccc1)C(=O)[C@@]1(C)CCC[C@]2(C)[C@H]3CC4C(C(C)C)=C[C@]3(CC[C@H]21)[C@@H]1C(=O)CCC(=O)[C@H]41,13.1% (inactive)
18,O=C(CSc1nnc(-c2c[nH]c3ccccc23)n1-c1ccccc1)c1ccc(Cl)cc1,38.4% (inactive)
19,COc1ccc(-c2cc(C(=O)N=Nc3c(O)[nH]c4ccc(F)cc34)c3ccccc3n2)cc1,23.6% (inactive)

row,Compound,growth
1,O=C1Nc2ccc(Cl)cc2/C1=C/c1ccc(OCc2ccccn2)cc1,28.9% (inactive)
2,Cc1noc2c(Cc3ccccc3)nn(CC(=O)N/N=C/c3ccc(Cl)cc3)c(=O)c12,51.9% (inactive)
3,COc1ccc2[nH]c(=O)c(CSc3cccc(N)c3)cc2c1,31% (inactive)
4,COc1ccc(C(=O)/C=C/c2cc(F)cc(C(F)(F)F)c2)cc1S(N)(=O)=O,-90.6% (active)
5,Nc1cc(-c2cccc(C(=O)NCc3ccc4c(c3)OCO4)c2)ccn1,86.5% (inactive)
6,Cc1ccc(/C(N)=N/c2sc(-c3ccccc3)nc2-c2ccccc2)cc1,55.9% (inactive)
7,CN(C(=O)c1ccc(C(C)(C)C)cc1)c1sc2c(c1C#N)CCC(=O)C2,25.7% (inactive)
8,O=C(NO)c1ccc(CNC(=O)[C@H]2Cc3c([nH]c4ccccc34)[C@H](c3ccccc3)N2)cc1,14.4% (inactive)
9,COc1ccc2cc([C@H](C)C(=O)NCc3ccccc3)ccc2c1,22.5% (inactive)
10,Cc1noc2c(Cc3ccccc3)nn(CC(=O)N/N=C/c3ccc(F)cc3)c(=O)c12,61.7% (inactive)
11,COc1cnc2c(c1)C(=O)c1c-2n(CCCNCCO)c(=O)c2cc(OC)c(OC)cc12,5.82% (active)
12,CN1CCc2c(sc3ncnc(N/N=C/c4cn(-c5ccccc5)nc4-c4ccc(Cl)cc4)c23)C1,-31.6% (active)
13,N#Cc1c(NC(=O)c2ccc(C(F)(F)F)cc2C(F)(F)F)sc2c1CCC(=O)C2,-10.6% (active)
14,O=C1N/C(=N\c2nccs2)S/C1=C\c1cccs1,15.4% (inactive)
15,CC(=O)c1ccc(Nc2nc(SC(C)C)nc(-c3ccccc3)c2C#N)cc1,26.4% (inactive)
16,O=C(CNc1nc(-c2ccccc2)cs1)Nc1ccc([N+](=O)[O-])cc1Cl,9.27% (active)
17,O=C(NO)c1ccc(Cn2ccc3c(Nc4ccccc4)ncnc32)cc1,14% (inactive)
18,O=C(NO)c1ccc(CN2CCN(c3nc(-c4ccccc4)c4ccccc4n3)CC2)cc1,9.79% (active)
